Ten compounds from ChEMBL document CHEMBL1157539, “Thousands of chemical starting points for antimalarial lead identification” (Nature, 2010) can be followed below.

Common to all, as to type: functional
Test [1] deals with Plasmodium falciparum. The test is described as follows: GSK_TCMDC: Inhibition of Plasmodium falciparum 3D7 in whole red blood cells, using parasite LDH activity as an index of growth. Test compounds present at 2uM.
Test [2] concerns Plasmodium falciparum. The test is described as follows: GSK_TCMDC: Inhibition of Plasmodium falciparum Dd2 in whole red blood cells, using parasite LDH activity as an index of growth. Test compounds present at 2uM.
A further test has as its system HepG2. The test is described as follows: GSK_TCMDC: Percent inhibition of human HepG2 cell line. Test compounds present at 10uM.

Regarding `Cc1ccccc1Nc1nc(NCCc2ccccc2)nc2ccccc12`, the Inhibition in the test with Plasmodium falciparum [1] turned out to be 82%; with Plasmodium falciparum [2], 18%; in the test on HepG2 it was 32%.

As for `CCN(CC)CCN(Cc1ccc(-c2ccc(C(F)(F)F)cc2)cc1)C(=O)Cn1c(SCc2ccc(F)cc2)cc(=O)c2ccccc21.O=C(O)C(O)C(O)C(=O)O`, the Inhibition with Plasmodium falciparum [1] is listed as 100%; in the test on Plasmodium falciparum [2], 70%; in the test with HepG2, 50%.

With `O=C(Nc1cccc(-c2ccc(-c3nc4cc(C(F)(F)F)ccc4[nH]3)s2)c1)c1c[nH]cn1`, the Inhibition is 89% with Plasmodium falciparum [1], 36% with Plasmodium falciparum [2] and 55% in the test on HepG2.

On to `Br.CCCCCCCCn1c2c(c(=N)c3c1CCC3)CCC2`, for which the Inhibition in the test with Plasmodium falciparum [1] is listed as 99%; with Plasmodium falciparum [2], 93%; in the test on HepG2, 47%.

As for `N#Cc1cccc(CN2CCCN(Cc3cccc(C(=O)Nc4ccc(Cl)cc4)c3)CC2)c1.O=C(O)C(F)(F)F`, the Inhibition in the test on Plasmodium falciparum [1] was found to be 82%; with Plasmodium falciparum [2] it was 9%; in the test with HepG2, 46%.

Take `COCCN1CCN(Cc2ccc(-c3ccc(-c4nc5cccc(C)c5[nH]4)s3)cc2)CC1.O=C(O)C(F)(F)F`: the Inhibition in the test with Plasmodium falciparum [1] is listed as 95%; with Plasmodium falciparum [2], 52%; in the test on HepG2 it was 32%.

For the compound `CCC(Cc1cnc2nc(N)nc(N)c2n1)c1ccc(C(=O)O)cc1` (stereo not given), the values for the Inhibition in the test with Plasmodium falciparum [1], in the test on Plasmodium falciparum [2] and in the test with HepG2 were 93%, 0% and 15%, respectively.

For the compound `O=C(O)C(F)(F)F.O=S(=O)(NC1CCN(c2ccnc3cc(Cl)ccc23)C1)c1ccc(C(F)(F)F)cc1` (stereo not given), the values for the Inhibition in the test with Plasmodium falciparum [1], with Plasmodium falciparum [2] and in the test on HepG2 were 100%, 98% and 20%, respectively.

As for `FC(F)(F)c1ccc2[nH]c(-c3ccc(-c4cccc(CNCCN5CCNCC5)c4)s3)nc2c1.O=C(O)C(F)(F)F`, the values for the Inhibition in the test with Plasmodium falciparum [1], in the test on Plasmodium falciparum [2] and in the test on HepG2 were 91%, 39% and 22%, respectively.

Consider `CCOC(=O)C(C)(C)Oc1ccc(C(=C2CC(C)(C)CC(C)(C)C2)c2ccc(O)cc2)cc1`, for which the Inhibition amounted to 92% with Plasmodium falciparum [1], 78% with Plasmodium falciparum [2] and 0% in the test on HepG2.

One may read the Inhibition as the share of the control response that was lost under treatment. Higher therefore signals strong suppression.
